In all, about 360,000 compounds went through this assay and about 10,000 (2.8%) were called active. About 4% were inconclusive and are not listed. The sample holds actives, similar compounds and a random draw of the others, so the mix is not that of the screen. A number with no mark means an inactive call. The call rests on the fitted dose curve; in most records, active means well fitted inhibition curve with a large enough effect; inconclusive means small, poorly fitted or top-dose-only effect; inactive means flat fitted curve, though single readings scatter.
On the % scale 0 is the no-effect control and ±100 the full control effect; potency means the concentration at half of the fitted maximal effect.

Serine/threonine-protein kinase PLK1 (Homo sapiens), sequence (P53350 whole entry, looked up, the tested form may be a part): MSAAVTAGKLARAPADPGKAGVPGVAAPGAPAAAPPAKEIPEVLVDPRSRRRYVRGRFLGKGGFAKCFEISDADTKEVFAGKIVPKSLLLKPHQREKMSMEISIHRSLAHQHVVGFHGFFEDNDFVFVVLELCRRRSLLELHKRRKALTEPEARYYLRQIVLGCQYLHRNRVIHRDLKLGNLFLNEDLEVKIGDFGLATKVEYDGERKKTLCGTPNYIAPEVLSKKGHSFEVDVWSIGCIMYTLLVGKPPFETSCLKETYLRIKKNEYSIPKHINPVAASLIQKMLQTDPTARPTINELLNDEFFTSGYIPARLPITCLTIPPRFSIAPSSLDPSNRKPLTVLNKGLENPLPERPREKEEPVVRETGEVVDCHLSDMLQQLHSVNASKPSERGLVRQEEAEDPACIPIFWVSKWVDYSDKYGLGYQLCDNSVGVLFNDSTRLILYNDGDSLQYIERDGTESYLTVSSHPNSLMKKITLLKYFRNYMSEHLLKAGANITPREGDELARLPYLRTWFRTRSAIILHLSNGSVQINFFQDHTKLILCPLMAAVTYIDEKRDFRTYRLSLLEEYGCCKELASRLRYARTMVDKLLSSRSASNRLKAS

The assay concerns the target Serine/threonine-protein kinase PLK1 (Homo sapiens) (UniProt P53350). Nature of the assay: qHTS for Inhibitors of PLK1-PDB (polo-like kinase 1 - polo-box domain): Primary Screen. Further: nearly all actives have a fitted effect of over 65% in size. On max response, negative = inhibition: series mostly up to about 57 µM. Particulars: Plk1 PBD binding of FITC phosphopeptide, fluorescence polarization.
Take `COCCCn1c(=O)/c(=C/c2ccccc2OC(C)C)s/c1=C(\C#N)C(=O)Nc1ccc(C(=O)O)cc1`: the max response, negative = inhibition was -29.5%.

With `Cc1noc(C)c1C(=O)N1CCC1(C)C(=O)NS(=O)(=O)c1ccc(C#N)cc1` (stereo not drawn), the max response, negative = inhibition was -3.77%.

With `CCS(=O)(=O)C1=NSC2=NC(=O)/C(=C\c3ccc(OS(=O)(=O)c4ccccc4)cc3)C(=N)N21`, the Potency was 29.9 µM (active).

In the case of `CCOC(=O)c1c(NC(=O)CN2C(=O)NC3(CCC(C)CC3)C2=O)sc(C)c1CC` (stereo not drawn), the max response, negative = inhibition is -5.1%.

In the case of `CN(CCc1ccccc1)c1ccc([N+](=O)[O-])cn1`, the max response, negative = inhibition was -3.04%.

In the case of `Cc1cc(Cl)ccc1-c1nc(NCCN(C)C)nc2ccsc12`, the max response, negative = inhibition is -8.63%.

With `O=C(CC[C@H]1O[C@@H](n2ccc(=O)[nH]c2=O)[C@H](O)[C@@H]1O)N[C@H](Cc1ccccc1)C(=O)NCCCN1CCCC1=O`, the max response, negative = inhibition is -13.5%.

Regarding `CC1(C(=O)NS(=O)(=O)c2cccc(OC(F)F)c2)CCN1C(=O)COc1ccc(Cl)cc1` (stereo not drawn), the max response, negative = inhibition was 3.32%.

Turning to `O=C(c1ncn2c1c(=O)[nH]c1ccccc12)N1CCc2ccccc2C1`, the max response, negative = inhibition was 6.5%.

For the molecule `CCC(=O)NC(=S)Nc1ccc(NC(=O)c2ccco2)c(Cl)c1`, the Potency was 29.9 µM (active).

Regarding `O=C(Nc1ccc(N2CCCC2=O)cc1)c1cncc(Br)c1`, the max response, negative = inhibition was 6.3%.

As for `CC(C)Oc1ccc(CC(=O)NNC(=S)Nc2ccc(Br)cc2)cc1`, the Potency was 13.4 µM (active).

With `Cc1ccc(S(=O)(=O)N2[C@@H](Cc3ccccc3)CO[C@H]2CC(=O)OCc2ccccc2)cc1`, the max response, negative = inhibition was 0.144%.

On to `COc1cccc(-n2c(=S)sc3c(=O)n(-c4ccccc4OC)c(SCC4OCCO4)nc32)c1`, for which the max response, negative = inhibition is 4.69%.

For the molecule `CC(=O)NN=C(C)c1ccc(NC(=O)C2CC2)cc1`, the max response, negative = inhibition is -11.2%.

As for `CCOC(=O)c1ccccc1CN1C(=O)c2ccccc2S1(=O)=O`, the max response, negative = inhibition was -6.41%.

Turning to `O=C(c1ccc(S(=O)(=O)c2ccccc2)cc1)N1CCCCCC1`, the max response, negative = inhibition is -6.16%.

Take `COc1ccc(C(C(=O)NC(C)(C)C)N(Cc2ccc(F)cc2)C(=O)CCC(=O)Nc2cc(C)on2)cc1` (stereo not drawn): the max response, negative = inhibition was -11.5%.

Turning to `CCOC(=O)[C@]12CCC=C1N(Cc1ccco1)C(=O)[C@H](CC(=O)N1CCSCC1)C2`, the max response, negative = inhibition is -15.1%.

Take `COCc1c(N)c(C)nc(Cl)c1C#N`: the Potency was 18.9 µM (active).

`S=c1[nH]nc(Nc2ccccc2)s1`: the Potency was 23.8 µM (active).

As to `CCC(Oc1ccccc1)C(=O)OCC(=O)Nc1c(C)nn(-c2ccccc2)c1C` (stereo not drawn), the max response, negative = inhibition was -0.819%.

Consider `CCCCCCNC(=O)O[C@]12C[C@@H](C(=O)OC)[C@@H](C(=O)OC)C[C@@]1(O)CN(S(=O)(=O)c1ccc(C)cc1)C2`, for which the max response, negative = inhibition was -1.62%.

For `CC1(C(=O)NS(=O)(=O)c2ccc(C#N)cc2)CCN1C(=O)c1ccc(C2CCCCC2)cc1` (stereo not drawn), the max response, negative = inhibition was -18.9%.

Regarding `Cc1cccc(N2CCN(C(=O)C3CCN(S(=O)(=O)c4cnc[nH]4)CC3)CC2)c1C`, the max response, negative = inhibition was 3.15%.

For the molecule `CC(C)OC(=O)CC(=O)CC(O)c1cccc([N+](=O)[O-])c1` (stereo not drawn), the max response, negative = inhibition was -7.74%.

On to `CC1(C(=O)NCc2ccc3c(c2)OCO3)CCN1CCc1ccccc1` (stereo not drawn), for which the max response, negative = inhibition is 2.52%.

In the case of `O=C(Nc1ccccc1[N+](=O)[O-])C1C(c2ccccc2)=C1c1ccccc1`, the max response, negative = inhibition was 0.94%.

Regarding `O=C(NCC(O)c1nc2ccccc2[nH]1)c1ccc(Br)cc1` (stereo not drawn), the max response, negative = inhibition is -3.2%.

Turning to `COc1ccc(C(C(=O)NCc2ccccc2)n2c(=O)c(-c3ccccc3)nc3ccccc32)cc1` (stereo not drawn), the max response, negative = inhibition is -13.5%.

In the case of `CN(Cc1ccccc1F)C(=O)C(Cc1ccccc1)NC(=O)c1ccccc1` (stereo not drawn), the max response, negative = inhibition was -7.43%.

In the case of `O=C(NCCCCCCCCCNC(=O)C(F)(F)F)C(F)(F)F`, the max response, negative = inhibition was -1.31%.

For the molecule `COc1ccc(NC(=O)C2(C)Cc3c(-c4cccc(NC(C)=O)c4)ccnc3O2)cc1` (stereo not drawn), the max response, negative = inhibition is 1.6%.

`CNC(=O)C[C@H]1C(=O)N(c2ccc(OC)cc2)C[C@@H]1Cc1ccccc1`: the max response, negative = inhibition is -11.8%.

Consider `COc1ccccc1NC(=O)C1=C(C)NC(=O)NC1c1ccc(C)s1` (stereo not drawn), for which the max response, negative = inhibition is -4.66%.

For `Cc1ccc(CN2CCN(Cc3ccc4ncccc4c3)CC2CCO)cc1` (stereo not drawn), the max response, negative = inhibition is -1.02%.

As to `CCCc1c(-c2ccccc2F)ncn1Cc1ccccc1OC`, the max response, negative = inhibition was -1.08%.

Take `CC(C)C1CC2=C(C(=O)OC(C)(C)O2)C(c2ccc(F)cc2)O1` (stereo not drawn): the max response, negative = inhibition was 2.13%.

For the molecule `CCn1c(CC(=O)Nc2ccc(C)cc2)nnc1SCC(=O)Nc1nc(C)cs1`, the Potency was 26.7 µM (active).

As for `COC(=O)c1ccc2nc(-c3ccc(F)cc3)c(Cc3ccc(C)cc3)n2c1`, the max response, negative = inhibition was 1.02%.

Consider `CCCn1cc(S(=O)(=O)c2ccc(C)cc2)c(=O)c2cc(OCC)ccc21`, for which the max response, negative = inhibition was -12.4%.

With `O=C(NCc1ccccc1Cl)c1csc([C@@H]2O[C@H](CO)[C@@H](O)[C@H]2O)n1`, the max response, negative = inhibition was -2.33%.

With `O=C(C[n+]1ccccc1)N/N=C/c1ccc(O)cc1`, the Potency was 26.7 µM (active).

`Cc1ccc(-c2ccc(/C=C(\C#N)C(N)=S)o2)c([N+](=O)[O-])c1`: the Potency was 26.7 µM (active).

`O=C(Nc1ccc(OCCO)cc1)c1csc([C@H]2C[C@H](O)[C@@H](CO)O2)n1`: the max response, negative = inhibition is -5.62%.

Turning to `NC1=CC(=O)C(=O)c2cccnc21`, the max response, negative = inhibition is -7.35%.

In the case of `CC(=O)c1cccc(-c2cnc3c(NC=O)cc(-c4ccc(N5CCN(C)CC5)cc4)cn23)c1`, the max response, negative = inhibition is 2.15%.

`COc1ccc(OC)c(S(=O)(=O)n2c([N+](=O)[O-])cnc2C)c1`: the max response, negative = inhibition was -9.42%.

With `COc1cc(F)ccc1-c1cc(C(=O)NCC2CCCCC2)[nH]n1`, the max response, negative = inhibition is 1.4%.

Regarding `Cc1cc(Br)cn2c(Cc3ccccc3C(F)(F)F)c(-c3ccc(Cl)cc3)nc12`, the max response, negative = inhibition is 2.92%.

On to `COc1cccc(/C=C2\SC(=S)N(CCCC(=O)N3CCOCC3)C2=O)c1`, for which the max response, negative = inhibition is -2.08%.

Take `COc1ccc(C(c2nnnn2C2CCCC2)N2CCN(C/C=C/c3ccccc3)CC2)cc1` (stereo not drawn): the max response, negative = inhibition was -9.92%.

For the molecule `Cc1ccc2nc(N3C(=O)C(O)=C(C(=O)c4ccco4)C3c3cccc(O)c3)sc2c1` (stereo not drawn), the Potency was 18.9 µM (active).

For the molecule `COc1ccc(NC(=O)N(C)C[C@@H]2OCc3cn(nn3)CCCC(=O)N([C@H](C)CO)C[C@H]2C)c(OC)c1`, the max response, negative = inhibition is -13%.

For the molecule `c1ccc(COc2nsnc2N2CCOCC2)cc1`, the Potency is 26.7 µM (active).

In the case of `Cc1noc(C)c1NC(=O)N(C)C[C@@H]1Oc2cc(Br)ccc2S(=O)(=O)N([C@@H](C)CO)C[C@H]1C`, the max response, negative = inhibition was 2.61%.

In the case of `COC(=O)Cc1ccc(OC2(C)CCN(Cc3ccc4c(c3)OCCO4)C2)cc1` (stereo not drawn), the max response, negative = inhibition was -7.87%.

With `N#Cc1c(-c2ccc(F)cc2)nc(-c2ccccc2)[nH]c1=O`, the max response, negative = inhibition was -13.6%.

Turning to `O=C(COC(=O)c1cncc(Br)c1)Nc1ccc(S(=O)(=O)N2CCOCC2)cc1`, the max response, negative = inhibition is -5.27%.

Consider `CC(C)(C)N1C(=O)c2c(C(=O)OCc3ccccc3)[nH]c(-c3ccccc3)c2C1=O`, for which the max response, negative = inhibition was -11.2%.

Turning to `Nc1nnn(CC(=O)N/N=C/c2ccc(O)cc2)n1`, the max response, negative = inhibition was -3.01%.

Turning to `Cc1ccc(OCc2nc(C#N)c(N3CCCC3)o2)cc1`, the Potency is 5.32 µM (active).

Consider `CC(=O)Oc1ccc(Cn2c(C)c(C(=O)NCc3ccc(C#N)cc3)sc2=O)cc1`, for which the max response, negative = inhibition is -2.92%.

Take `CN(Cc1ccccc1)C(=O)[C@@H]1CCCN1C(=O)[C@@H]1CCCN1C(=O)c1c(F)cccc1F`: the max response, negative = inhibition is -9.51%.

For the molecule `Cc1ccc(-c2ccc(CN3C(C)C(=O)N(Cc4cn(CCC5OCCCO5)nn4)CCS3(=O)=O)cc2)cc1` (stereo not drawn), the max response, negative = inhibition was -2.81%.

Consider `CC(O)c1nc2ccccc2n1Cc1ccc([N+](=O)[O-])cc1` (stereo not drawn), for which the max response, negative = inhibition is -2.98%.

With `O=C(c1ccc(C(F)(F)F)cc1)C1CCCN(C(=O)c2csnn2)C1` (stereo not drawn), the max response, negative = inhibition is 2.18%.

Take `CCN(C(=O)CN1CCN(Cc2ccccc2)CC1)c1c(N)n(Cc2ccccc2)c(=O)[nH]c1=O`: the Potency is 23.8 µM (active).

For `O=C(O)/C=C/C(=O)NNc1ccc([N+](=O)[O-])cc1`, the Potency is 6.7 µM (active).

As for `Cc1cc(Br)cn2c(Cc3ccccc3C(F)(F)F)c(C3CCCCC3)nc12`, the max response, negative = inhibition was -6.9%.

Take `c1ccc(-c2cc3c(NCC4COc5ccccc5O4)ncnc3s2)cc1` (stereo not drawn): the max response, negative = inhibition was -4.18%.

Regarding `CC1(C(=O)Nc2ccc3c(c2)OCCO3)CCN1C(=O)Cc1cc(F)ccc1F` (stereo not drawn), the max response, negative = inhibition was 2.25%.

With `CCc1ccc(-n2c(=S)sc3c(=O)n(-c4ccccc4OC)c(=S)[nH]c32)cc1`, the Potency was 11.9 µM (active).

With `O=C(O)c1cccc(S(=O)(=O)Nc2ccc(O)cc2Sc2nc3ccccc3s2)c1`, the Potency was 13.4 µM (active).

For `COc1ccccc1-n1c(SCC(=O)Nc2ccc(Cl)cc2)nc(O)c(Cc2ccccc2)c1=O`, the max response, negative = inhibition is -10.5%.

On to `Cc1cccc(NC(=O)C(C)SCc2ccccc2)c1` (stereo not drawn), for which the max response, negative = inhibition is -10.4%.

On to `CCOC(=O)C1(CCOC)CCN(Cc2ccc(C(=O)OC)cc2)CC1`, for which the max response, negative = inhibition was -4.26%.

On to `CCOC(=O)CSc1nc(C)c(Oc2ccc(Cl)cc2Cl)c(=O)[nH]1`, for which the max response, negative = inhibition is -19.2%.

Regarding `CC(=O)N1Cc2ccccc2CC1C(=O)O` (stereo not drawn), the Potency was 2.67 µM (active).

As to `CC(C)CCOc1ccc(C(=O)Nc2cc(S(=O)(=O)N3CCOCC3)ccc2N2CCOCC2)cc1`, the max response, negative = inhibition was -15.2%.

For `CC1(C(=O)NS(=O)(=O)c2cccc(F)c2)CCN1C(=O)Cc1cc(F)ccc1F` (stereo not drawn), the max response, negative = inhibition was 1.7%.

As for `COCCNC(=O)c1cc2c(Br)ccc(Br)c2nc1N`, the max response, negative = inhibition was -4.02%.

For `COc1ccc(NC(=O)/C(C#N)=C\c2cc(OC)c(OCc3ccc(C(=O)O)cc3)cc2Br)cc1`, the Potency is 10.6 µM (active).

Regarding `CCc1nnc(NC(=O)C2CC(=O)N(c3ccc4c(c3)OCCO4)C2)s1` (stereo not drawn), the Potency is 13.4 µM (active).

As to `O=C(Nc1ccc2c(c1)CCC2)c1cccc(S(=O)(=O)Nc2ccccc2Cl)c1`, the max response, negative = inhibition was -7.42%.

For `Cc1ccc(C(=O)N(CN2CCCC2=O)c2ccc(F)cc2)cc1`, the max response, negative = inhibition is -5.15%.

Consider `COc1ccc(C(=O)CSc2nccc(=O)[nH]2)cc1`, for which the max response, negative = inhibition is -2.62%.

With `O=S(=O)(NC1CCCCC1N1CCCCC1)c1ccc(Cl)cc1` (stereo not drawn), the max response, negative = inhibition was 3.73%.

The values above are taken from PubChem BioAssay AID720504 (National Center for Advancing Translational Sciences (NCATS), 2013).
